Assay results reported in PubChem BioAssay (NCI).
Compounds without any hit were thinned out: in the full panel of roughly 83,000, 20% have a hit.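 Assay: single dose, 48 h. Readout: percent growth (0 = no net growth; negative = cell death). Active: <10.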 Active and inactive are the calls of the source.

Experiments:
Assay in all cases: NCI-60 one-dose screen, 48 h (100 = growth as untreated, 0 = no growth, -100 = all killed)
Details in all cases: 10 µM unless noted
[1] = tested on: SK-MEL-2 melanoma
[2] = tested on: EKVX NSCLC
[3] = tested on: SN12C renal
[4] = tested on: UO-31 renal
[5] = tested on: TK-10 renal
[6] = tested on: ACHN renal
[7] = tested on: CAKI-1 renal
[8] = tested on: A498 renal
[9] = tested on: CCRF-CEM leukemia
[10] = tested on: MOLT-4 leukemia

Measured: growth

CC(=O)Nc1c(Cl)cc2c(c1Cl)Cc1ccccc1-2
inactive: [1] 93.8% | [2] 64.3% | [3] 90.9% | [4] 69.2% | [5] 115% | [6] 100% | [7] 86.1% | [8] 93.7% | [9] 102% | [10] 93%

O=C(Nc1ccccc1OC(=O)c1ccccc1)c1ccccc1
inactive: [1] 83.1% | [2] 110% | [3] 69.6% | [4] 77.4% | [5] 101% | [6] 98.9% | [7] 91.5% | [8] 81.4% | [9] 27.1% | [10] 26.2%

CCc1ccc(-c2nc(SCC(=O)NC3CCCCC3)n[nH]2)cc1
inactive: [1] 10.2% | [2] 42.1% | [3] 76.4% | [4] 69.8% | [5] 88.8% | [6] 64.2% | [7] 85.9% | [8] 86.4% | [9] 55.3% | [10] 61.6%

Cc1ccc(-c2cc(-c3ccccc3)n(-c3ccccc3)n2)cc1
inactive: [1] 74.6% | [2] 98.6% | [3] 107% | [4] 79.1% | [5] 99.4% | [6] 95.3% | [7] 94.5% | [8] 92.1% | [9] 84.9% | [10] 81.5%

CCC(=O)Nc1cc2c(cc1Cl)-c1ccccc1C2
inactive: [1] 97.5% | [2] 57.1% | [3] 68.7% | [4] 42.5% | [5] 110% | [6] 87.1% | [7] 83.6% | [8] 83.6% | [9] 72.3% | [10] 82.1%

CCOC1Oc2ccccc2C(=O)/C1=N/c1nccs1 (stereo not given)
inactive: [1] 73.9% | [2] 89.3% | [3] 76.4% | [4] 89.4% | [5] 98.8% | [6] 84.9% | [7] 77.3% | [8] 115% | [9] 82.4% | [10] 79.8%

COc1ccc(C2=NN(C(N)=S)C(c3ccc4c(c3)OCO4)C2)cc1 (stereo not given)
active: [4] -7.08% | [7] 6.32% | [9] 5.49%
inactive: [1] 47% | [2] 29.1% | [3] 31% | [5] 50.2% | [6] 22% | [8] 49.2% | [10] 13.8%

C[C@@H]1CN(c2nc3c(cc2F)c(=O)c(C(=O)O)cn3C(C)(C)C)C[C@H](C)N1
active: [7] -7.72%
inactive: [1] 97.1% | [2] 104% | [3] 104% | [4] 94.2% | [5] 102% | [6] 99.8% | [8] 107% | [9] 102% | [10] 101%

O=C(CC1Sc2ccccc2NC1=O)NNc1cccc(Cl)c1Cl (stereo not given)
inactive: [1] 87% | [2] 91.3% | [3] 87.5% | [4] 61.8% | [5] 89.9% | [6] 91.4% | [7] 90.4% | [8] 61.5% | [9] 70.8% | [10] 71.6%

C[C@@H]1C[C@@H]([C@@H](CC2CC(=O)NC(=O)C2)OC(=O)CC(=O)c2ccccc2)C(=O)[C@@H](C)C1
active: [3] 8.23% | [4] -10.2% | [5] 3.61% | [6] 7.54% | [7] -2.54% | [10] 9.81%
inactive: [1] 12.5% | [2] 11.4% | [8] 16.7% | [9] 15.4%

COc1c(O)cc2c(c1CC=C(C)C)OC(=O)c1c(cc(O)c(CC=C(C)C)c1O)O2
inactive: [1] 55.5% | [2] 78.5% | [3] 10.4% | [4] 45.1% | [5] 42% | [6] 30.2% | [7] 50.6% | [8] 116% | [9] 32.2% | [10] 20.6%

CCOC(=O)c1cc2oc(/C=C/c3cc(=O)c4cc(Cl)ccc4o3)cc2[nH]1
inactive: [1] 82.1% | [2] 89.7% | [3] 62.4% | [4] 81.8% | [5] 113% | [6] 97.8% | [7] 79% | [8] 115% | [9] 105% | [10] 88.9%

OC(c1cc(-c2cccc(Cl)c2)nc2ccccc12)C1CCCCN1 (stereo not given)
inactive: [2] 47.3% | [8] 56.3%
active: [1] -92% | [3] -5.08% | [4] -44.8% | [5] -63.2% | [6] -0.726% | [7] -36.5% | [9] -8.29% | [10] -30.6%

COC(=O)c1c(NC(=O)CSc2nnnn2-c2ccc(OC)cc2)sc(C)c1C
inactive: [1] 18.8% | [2] 74.8% | [3] 81.6% | [4] 84.6% | [5] 152% | [6] 87.3% | [7] 102% | [8] 110% | [9] 83.8% | [10] 90.8%

CCCCN1c2nc3ccccc3cc2Sc2cc3ccccc3nc21
inactive: [1] 61.9% | [2] 85.1% | [3] 102% | [4] 22% | [5] 108% | [6] 107% | [7] 460% | [8] 116% | [9] 89.2% | [10] 103%

Cc1ccc2nc(SCC(=O)Nc3ccc(-c4nc5ccccc5s4)c(Cl)c3)[nH]c2c1
inactive: [1] 105% | [2] 119% | [3] 107% | [4] 95% | [5] 109% | [6] 106% | [7] 105% | [8] 105% | [9] 103% | [10] 99.8%

O=C1N=C(N2CCOCC2)S/C1=C\c1cn(-c2ccccc2)nc1-c1ccccc1
inactive: [1] 81.7% | [2] 90% | [3] 92.4% | [4] 44.3% | [5] 57.1% | [6] 58.9% | [7] 93.9% | [8] 48% | [9] 92.4% | [10] 116%

COc1cc(/C(Cl)=C/C=C/C(=O)c2c(C)[n+]([O-])c3ccc(Cl)cc3[n+]2[O-])cc(OC)c1OC
active: [9] 8.02%
inactive: [1] 28.5% | [2] 89.3% | [3] 31.9% | [4] 45.7% | [5] 71.6% | [6] 26.9% | [7] 41.3% | [8] 85.1% | [10] 12.4%

CC1Cc2ccccc2N1C(=O)c1ccc(C(=O)c2ccccc2)cc1 (stereo not given)
inactive: [1] 19% | [2] 88.3% | [3] 81.9% | [4] 49.8% | [5] 84.1% | [6] 89.7% | [7] 77.8% | [8] 95.5% | [9] 94.3% | [10] 91.5%

NS(=O)(=O)N(c1cc(C(F)(F)F)cc(C(F)(F)F)c1)C1CCN(Cc2ccc(C(F)(F)F)cc2)CC1
inactive: [1] 28% | [2] 16.2% | [3] 55.1% | [4] 64.6% | [5] 67% | [6] 69.5% | [7] 66.2% | [8] 28.2% | [9] 23.6% | [10] 20.3%

Nc1ccc2c(c1)C(=O)c1cc(Cl)c(Cl)cc1-2
inactive: [1] 95.8% | [2] 74.1% | [3] 90.8% | [4] 49.9% | [5] 113% | [6] 92.1% | [7] 70.4% | [8] 76.5% | [9] 82.8% | [10] 77.1%
